Laboratory results: PubChem BioAssay (EPA / NIEHS)
The source made the active and inactive calls. How the source made its calls: active means hit-call score of the fitted dose curve at least 0.9, where 1 is the maximum; inactive means score below 0.9.

Read-out: Apoptosis regulator Bcl-2 (Homo sapiens) (UniProt P10415)
Assay: LTEA_HepaRG_BCL2: Life Technologies and Expression Analysis (LTEA) Assay for Bcl-2 gene using HepaRG (AID 2283475);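 further: BCL2 transcript by TaqMan qRT-PCR normalised to ACTB GAPDH and POLR2A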
Conditions: mRNA level, 48 h; actives raise or lower the signal
Method: LTEA_HepaRG is a cell based, multiplexed-readout assay that uses HepaRG, a human liver cell line, with measurements taken at 48 hours after chemical dosing on a 96-well plate.LTEA_HepaRG_BCL2 is one of 102 assay component(s) measured in the LTEA HepaRG cell culture assay. It is a marker of Cell proliferation, survival, death.Data from the assay component LTEA_HepaRG_BCL2 was analyzed into 1 endpoint. This assay endpoint, LTEA_HepaRG_BCL2, was analyzed with bidirectional fitting relative to DMSO as the negative control and baseline of activity. Using a type of inducible reporter, measures of mRNA induction for gain or loss-of-signal activity can be used to understand regulation of transcription factor activity. To generalize the intended target to other relatable targets, this assay endpoint is annotated to the cell cycle intended target family, where the subfamily is Cell proliferation, survival, death.
A total of 1060 chemcials from the ToxCast library were tested in eight-point concentration-response experiments. Cell culture and cytotoxicity assays were conducted at Thermo Fisher Scientific's Custom Services facility (Madison, WI). A single lot of human HepaRG cells (Thermo Fisher Scientific, Frederick, MD) was used for the cell culture experiments. 96-well format collagen type I coated plates of human HepaRG cells were prepared using established methods. Briefly, cryopreserved HepaRG cells were thawed, plated at a density of approximately 100,000 cells/well in HepaRG Thaw, Plate, and General Purpose media (HPRG770, Thermo Fisher Scientific), and incubated for 48 hours. 0.5% DMSO was selected as vehicle control to balance the requisite need of DMSO in HepaRG cultures to maintain differentiation (for example, baseline metabolism, proportions of hepatocytes vs. cholangiocytes), while enabling further hepatic receptor pathway activation (for example, PXR and CAR) in response to chemical exposure. 48 hours after plating, the culture medium was replaced with HepaRG Serum-Free Incudtion Media. Cells were exposed to each test chemical in duplicate and maintained in CO2 incubators for another 48 hours. Chemical plates were thawed to room temperature and 200x concentrations of treatment groups were prepared. 8-point conentration-reponse curves were made with the highest exposure at 100 uM, followed by half-log dilutions, all in 0.5% DMSO. Each test plate contained variouse controls, induction positive controls (1mM phenobarbital), cytotoxicity positive controls ([…] aflatoxin B1), vehicle controls (0.5% DMSO), and total lysis controls (0.5% DMSO). Cell morphology images were taken using an Essen IncuCyte FLR automated microscope, with six 96-well plates imaged in about 24 minutes. Images were captured and exported and JPEG files. Spent culture media was transfered to black-well plates for the LDH assay, and remaining media was sorted at -80 C for later use. Cells were treated with RLT buffer and frozen until shipped for gene expression analysis. Total RNA was isolated from the cell suspension in 75 uL of Buffer RLT (Qiagen, Germantown, MD 20874) by Quintiles/Expression Analysis (Durham, NC) using a custom isolation procedure. Total RNA from each plate well was transferred to a preamplification plate. Fluidigm's 96.96 Dynamic ArrayTM (Fluidigm, Amsterdam, the Netherlands) technology was used for gene expression analyses by quantitative reverse transcription polymerase chain reaction (qRT-PCR, performed by Quintiles/Expression Analysis, Durham, NC)89. Standard TaqManTM Assays (Applied Biosystems/ThermoFisher Scientific, Foster City, CA) were used to assess the expression of 93 genes selected based on their selectivity and sensitivity to important hepatic receptors known to be modulated by environmental chemicals; importance in human hepatocyte functionality; and hepatotoxicity. […]

Apoptosis regulator Bcl-2 (Homo sapiens), sequence (P10415 whole entry, looked up): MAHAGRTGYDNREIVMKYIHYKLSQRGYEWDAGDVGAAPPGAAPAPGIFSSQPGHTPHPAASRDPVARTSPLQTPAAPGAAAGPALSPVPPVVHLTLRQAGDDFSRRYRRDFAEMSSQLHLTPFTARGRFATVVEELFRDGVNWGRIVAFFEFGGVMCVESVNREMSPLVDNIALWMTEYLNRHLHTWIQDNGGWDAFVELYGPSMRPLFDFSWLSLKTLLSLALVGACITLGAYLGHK

Compound | outcome | AC50
CNC(C)=O | inactive | 
Cn1c(=O)c2[nH]cnc2n(C)c1=O | inactive | 
CC(C)C(=O)Nc1ccc([N+](=O)[O-])c(C(F)(F)F)c1 |  | 90.3 µM (active)
OC[C@H]1O[C@@H]2O[C@H]3[C@H](O)[C@@H](O)[C@@H](O[C@H]4[C@H](O)[C@@H](O)[C@@H](O[C@H]5[C@H](O)[C@@H](O)[C@@H](O[C@H]6[C@H](O)[C@@H](O)[C@@H](O[C@H]7[C@H](O)[C@@H](O)[C@@H](O[C@H]1[C@H](O)[C@H]2O)O[C@@H]7CO)O[C@@H]6CO)O[C@@H]5CO)O[C@@H]4CO)O[C@@H]3CO | inactive | 
CCCCN1C(=O)[C@@H]([C@H](O)C2CCCCC2)NC(=O)C12CCN(Cc1ccc(Oc3ccc(C(=O)O)cc3)cc1)CC2 |  | 12.7 µM (active)
CCn1nc(C)c2c1C(=O)NCC(c1ccc(O)cc1)=N2 | inactive | 
c1ccc(C(O[C@@H]2CCCN(CCc3ccc4c(c3)OCO4)C2)c2ccccc2)cc1 |  | 73.2 µM (active)
CCCC(CCC)C(=O)O | inactive | 
C[C@]12C=CC(=O)C=C1CC[C@H]1[C@@H]3C[C@@H](O)[C@](O)(C(=O)CO)[C@@]3(C)C[C@H](O)[C@@]12F | inactive | 
NC(=O)NN=Cc1ccc([N+](=O)[O-])o1 | inactive | 
Cc1ccc(S(=O)(=O)NC(=O)NN2CCCCCC2)cc1 | inactive | 
O=c1[nH]cnc2c1ncn2[C@H]1CC[C@@H](CO)O1 | inactive | 
COc1cc(C(C)C)c2c(c1)S(=O)(=O)N(COc1cc(=O)n3cccc(OCCN4CCCCC4)c3n1)C2=O |  | 22.1 µM (active)
COCc1nnc(-c2ccc[n+]([O-])c2)n1-c1c(Cl)c(Cl)cc2[nH]c(=O)c(=O)[nH]c12 | inactive | 
O=S(=O)(O)c1ccc(N=Nc2c(O)ccc3cc(S(=O)(=O)O)ccc23)cc1 | inactive | 
O=C1CN(N=Cc2ccc([N+](=O)[O-])o2)C(=O)N1 |  | 80.7 µM (active)
Nc1ccn([C@@H]2O[C@H](CO)[C@@H](O)[C@@H]2O)c(=O)n1 | inactive | 
CCCc1ccccc1 | inactive | 
O=C(NO)C1(NS(=O)(=O)c2ccc(Oc3ccc(F)cc3)cc2)CCOCC1 | inactive | 
OC(CCl)CCl | inactive | 

Compound | outcome | AC50
Cc1nccn1-c1ccc(Sc2cccc(C3(C(N)=O)CCOCC3)c2)cc1 |  | 7.26 µM (active)
NC(=O)N1c2ccccc2C=Cc2ccccc21 | inactive | 
COc1cc2c(c(OC)c1OC)-c1ccc(OC)c(=O)cc1[C@@H](NC(C)=O)CC2 | inactive | 
OCc1ccccc1 | inactive | 
CCOC(N)=O | inactive | 
C=CCc1cc(S(=O)(=O)c2ccc(O)c(CC=C)c2)ccc1O | inactive | 
CCc1ccc(O)c(C(C)(C)C)c1 | inactive | 
OCCOCCOCCO | inactive | 
C=CN1CCCC1=O | inactive | 
CC1(C)C(=O)N(Cl)C(=O)N1Cl | inactive | 
CCCCCCCCCCCCCCCCOS(=O)(=O)O | inactive | 
O=C(O)[C@H](O)[C@@H](O)C(=O)O | inactive | 
CC(=O)c1ccccc1 | inactive | 
C[C@@H](Oc1ccc(CNC(=O)c2cccnc2Oc2ccc3c(c2)OCO3)c(F)c1)C(=O)O | inactive | 
Cc1ncc([C@@H](CCCCCCc2ccc3c(n2)NCCC3)CC(=O)O)cn1 | inactive | 
OCC(CO)(CO)CO | inactive | 
O=S1(=O)CCCO1 | inactive | 
CC(C)c1nnc2ccc(-c3ocnc3-c3cc(F)ccc3F)cn12 | inactive | 
CCc1cccc(CC)c1N | inactive | 
COS(C)(=O)=O | inactive | 
